High-throughput results (PubChem)
Shown are actives, neighbours in structure and some others; about 19% of the full set was active somewhere.
DT40 TDP1 no CPT: qHTS for Inhibitors of human tyrosyl-DNA phosphodiesterase 1 (TDP1): qHTS in cells in absence of CPT; Potency, µM (top dose mostly 46.2 µM), actives largely listed as inhibitors; 420,000 compounds, 15% hits; DT40 Tdp1-/- hTDP1 cells, no CPT, ATP luminescence, 48 h; further: nearly all actives have a fitted effect of over 55% in size
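Chicken DT40 Tdp1-/- cells complemented with human TDP1, screened without camptothecin (DMSO vehicle only), 400 cells/well. Compounds pin-transferred, cells incubated at 37 °C for at least 48 hr. Growth read as ATP-dependent luminescence (CellTiter-Glo, 30 min at RT).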
HT1080 IDH1KD tx: HT-1080 IDH1 knockdown cell toxicity (counter line); HT-1080 IDH1 knockdown viability, ATP luminescence, 48 h; Potency, µM (top dose mostly 46.1 µM), usual class: cytotoxic; 360,000 compounds, 2% hits
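Viability of IDH1-knockdown HT-1080 fibrosarcoma cells was assessed by CellTiter-Glo after 48 h at 37 °C with titrated compound; concentration-effect curves were classified by fit quality and response size.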
DT40 TDP1 CPT: growth inhibition of DT40 Tdp1-/-;hTDP1 cells with camptothecin (screen for TDP1 inhibitors) | Potency, µM (doses to about 46.2 µM), usual class: inhibitors | chicken DT40 Tdp1-/-;hTDP1 cells + 20 nM CPT, ATP luminescence, 48 h | AID 686979 | 420,000 compounds, 12% hits; further: nearly all actives have a fitted effect of over 55% in size
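Chicken DT40 Tdp1-/- cells stably complemented with human TDP1 were seeded at 400 cells/well in medium containing 20 nM camptothecin, exposed to pin-transferred compounds, and grown at 37 °C for at least 48 hr. Viability was read as ATP luminescence.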
HT1080NT lethal: kills 2HG-producing HT-1080-NT fibrosarcoma cells; 360,000 compounds, 1.6% hits; Potency, µM (doses to about 46.1 µM), hits mostly cytotoxic; HT-1080-NT fibrosarcoma viability, CellTiter-Glo ATP luminescence, 48 h;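 further: NT is the 2HG producing partner of a matched IDH1 knockdown line; nearly all actives have a fitted effect of over 55% in size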
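Fibrosarcoma NT cells, 750 per well in 5% FBS RPMI, were exposed to compound for 48 hours. Viability: CellTiter-Glo luminescence.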
IL1B secr inh: inhibitors of inflammasome signaling (IL-1 beta secretion). THP-1 LPS/ATP IL-1B secretion, AlphaLISA, 16 h; active compounds read low. activity change, % at 57.5 µM. 360,000 compounds, 4.7% hits; in the data active means activity change below about -50%; inconclusive means mostly about -30% to -49%
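THP-1 cells pretreated 1 hr with compounds (up to 57.5 uM final), then stimulated with LPS (250 ng/mL final) plus ATP (1.25 mM final); secreted IL-1B measured by AlphaLISA after 16 hr, decreased signal indicating inhibition.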
Large screens that a line does not name were inactive; ! = a repeat was not active. Unless noted, the call rests on the fitted dose curve; in most records, active means well fitted curve in the direction sought with a large enough effect; inconclusive means small, poorly fitted or top-dose-only effect, or another doubt; inactive means no such curve, though single readings can be large; an effect the other way counts as inactive or inconclusive.

CSc1nsc2nc(=O)c(/C=C3\C(C)=Nc4ccc(C)cc43)c(N)n12	DT40 TDP1 no CPT inconclusive, HT1080 IDH1KD tx inconclusive, DT40 TDP1 CPT 16µM, HT1080NT lethal inconclusive
COc1ccc(NC(=O)CN(c2cccc(C)c2C)S(=O)(=O)c2ccccc2)cc1OC	DT40 TDP1 no CPT inconclusive, DT40 TDP1 CPT 23µM (no result: HT1080 IDH1KD tx, HT1080NT lethal, IL1B secr inh)
Cc1ccc(S(=O)(=O)Nc2cccc(C(=O)N3CCC(C(N)=O)CC3)c2)cc1	none
COc1ccccc1NC(=O)NCCN1CCN(c2cccc(Cl)c2)CC1	DT40 TDP1 no CPT 23µM!, DT40 TDP1 CPT inconclusive, IL1B secr inh inconclusive
CC(C)N(Cc1nccn1C)C(=O)c1cc(COc2cccc(C(F)(F)F)c2)on1	DT40 TDP1 no CPT 13µM, DT40 TDP1 CPT 16µM
O=C(O)/C=C/c1ccc2noc(-c3ccccc3)c2c1	DT40 TDP1 no CPT inconclusive, DT40 TDP1 CPT 15µM
COc1ccccc1-c1oc2ccccc2c1-c1ccc2c(c1)OCO2	DT40 TDP1 no CPT inconclusive, DT40 TDP1 CPT inconclusive, HT1080NT lethal inconclusive
C=CCn1c(SCc2ccc(C(=O)OC)cc2)nnc1-c1sc(N)nc1C	none
CCCNC(=O)CSc1nc2ccccc2nc1Cc1ccc(Cl)cc1	DT40 TDP1 no CPT inconclusive (no result: HT1080 IDH1KD tx, HT1080NT lethal, IL1B secr inh)
CS(=O)(=O)Nc1cccc(NC(=O)C2Cc3c(-c4ccco4)ccnc3O2)c1 (configuration not stated)	DT40 TDP1 no CPT 13µM, HT1080 IDH1KD tx inconclusive, DT40 TDP1 CPT inconclusive, HT1080NT lethal 18µM
COc1ccc2c(c1)CCc1cnc(-n3ncc(C(=O)NCc4cc(C)no4)c3C3CC3)nc1-2	none (no result: HT1080 IDH1KD tx, HT1080NT lethal, IL1B secr inh)
Cc1ccc(C23CC4CC(CC(C(=O)NN)(C4)C2)C3)cc1	none
COC(=O)[C@@]12C[C@@H](CC(=O)NCc3cccs3)C(=O)N(Cc3ccccc3)C1=CCC(C)(C)C2	DT40 TDP1 no CPT inconclusive, DT40 TDP1 CPT inconclusive
Cc1ccc(-c2nnc(N3CCCCC3)c3ccccc23)cc1	DT40 TDP1 no CPT 23µM, DT40 TDP1 CPT inconclusive, IL1B secr inh -56
C[C@@H]1CN([C@H](C)CO)C(=O)c2c(c3ccccc3n2C)-c2ccccc2CO[C@H]1CN(C)C(=O)NC1CCCCC1	DT40 TDP1 no CPT 25.9µM, DT40 TDP1 CPT 18.4µM
COc1ccc(C(=O)Nc2ccc(NC(=O)c3cccs3)cc2)cc1Cl	DT40 TDP1 no CPT 18.4µM, DT40 TDP1 CPT 14.6µM
CC(=O)C1=CCC(c2ccc(C)o2)N(S(=O)(=O)c2ccc(C)cc2)C1 (configuration not stated)	DT40 TDP1 no CPT 18µM, DT40 TDP1 CPT 16µM
COc1cccc(C(=O)NCCN2CCC(n3c(=O)[nH]c4ccccc43)CC2)c1	none (no result: IL1B secr inh)
CCOC(=O)c1nn(-c2ccccc2F)c(-c2ccccc2)c1C(=O)c1ccccc1	DT40 TDP1 no CPT inconclusive, DT40 TDP1 CPT inconclusive
C=CCN1C(=O)c2ccc(C(=O)N(CCOC)c3c(N)n(CCCC)c(=O)[nH]c3=O)cc2C1=O	none
CC(=O)c1csc(COc2ccc(Cl)cc2)n1	DT40 TDP1 CPT inconclusive
COc1ncc2nc(-c3ccc(F)cc3)c(=O)n(C3CC3)c2n1	none (no result: HT1080 IDH1KD tx, HT1080NT lethal, IL1B secr inh)
CCCn1nc(NC(=O)CC(C)C)c2cc3ccccc3nc21	DT40 TDP1 no CPT inconclusive, DT40 TDP1 CPT inconclusive
CC(C)(C)c1cc(NCCCn2ccnc2)n2ncc(-c3ccccc3)c2n1	DT40 TDP1 no CPT inconclusive, HT1080 IDH1KD tx 16µM, HT1080NT lethal 18µM, IL1B secr inh -97
Cc1ccc([C@@H]2CC(=O)[C@@H]3CN(S(=O)(=O)c4ccc(C)cc4)[C@H](c4ccccc4)C[C@@H]3N2S(=O)(=O)c2ccc(Cl)cc2)cc1	none
CCOC(=O)c1c(C)[nH]c(C(=O)CSc2ccccc2)c1C	DT40 TDP1 no CPT inconclusive
COc1ccc(NC(=O)c2ccc3c(c2)NC(=O)CS3)cc1S(=O)(=O)Nc1ccc(Br)cc1	DT40 TDP1 no CPT 29µM, DT40 TDP1 CPT inconclusive
CCCCn1c(Oc2cccc(C(=O)OC)c2)nc2c1c(=O)n(C)c(=O)n2C	none (no result: HT1080 IDH1KD tx, HT1080NT lethal, IL1B secr inh)
O=C(NC(Cc1cccc(F)c1)C(=O)O)C1CCCCC1 (configuration not stated)	none
CC1CC(C)CN(CCCNC(=O)C2CCCN(S(=O)(=O)N3CC(C)CC(C)C3)C2)C1 (configuration not stated)	none
CCCNC(=O)C1(C)CCCN(Cc2ccc(-c3ccccc3)o2)C1 (configuration not stated)	DT40 TDP1 no CPT 21µM, HT1080 IDH1KD tx inconclusive, DT40 TDP1 CPT 23µM
Cc1ccc2[nH]c3c(=O)n(CC(=O)Nc4ccccc4N4CCN(C)CC4)ncc3c2c1	DT40 TDP1 no CPT inconclusive, DT40 TDP1 CPT inconclusive
CC(C)CCn1c(=O)c(C(=O)N/N=C/c2cccc(F)c2)c(O)c2ccccc21	DT40 TDP1 no CPT 0.65µM, DT40 TDP1 CPT 1.3µM
CCCC(=O)N1CCCC(c2cc(C(=O)NCc3ccccc3)no2)C1 (configuration not stated)	HT1080 IDH1KD tx inconclusive
COCCNC(=O)C1(C)CCCN(C(=O)CCc2ccccc2)C1 (configuration not stated)	none
Cc1c(N(C)C)nc2ccccc2c1N	none
COc1cccc(N2CCN(C(=O)c3ccc(CS(=O)Cc4ccc(Cl)cc4)o3)CC2)c1 (configuration not stated)	DT40 TDP1 no CPT 18µM, DT40 TDP1 CPT inconclusive
O=P(C(=S)Nc1ccccc1Cl)(c1ccccc1)c1ccccc1	DT40 TDP1 no CPT 15µM, DT40 TDP1 CPT 9.2µM
Cc1nc(N2CCN(c3ccccn3)CC2)c2c(C)c(C(=O)Nc3ccc(F)cc3Cl)sc2n1	DT40 TDP1 no CPT 21µM, DT40 TDP1 CPT 23µM, IL1B secr inh inconclusive
Cc1ccc(N2CC(C(=O)N3CCC4(CC3)CC(=O)c3ccccc3O4)CC2=O)cc1 (configuration not stated)	DT40 TDP1 no CPT 23.1µM, DT40 TDP1 CPT inconclusive
COc1cccc(CNC(=O)c2sc3ncccc3c2-n2c(C)ccc2C)c1OC	DT40 TDP1 no CPT 13µM, DT40 TDP1 CPT 10.3µM (no result: HT1080 IDH1KD tx, HT1080NT lethal, IL1B secr inh)
COC(=O)c1cc(S(=O)(=O)N2CCCC2=O)c(Cl)cc1Cl	IL1B secr inh inconclusive
CCCCN(CC)CCCNC(=S)Nc1ccc2nc3n(c(=O)c2c1)CCCCC3	HT1080 IDH1KD tx inconclusive
Fc1ccc(Nc2c(-c3ccco3)nc3ccccn23)cc1	DT40 TDP1 no CPT 5.8µM, DT40 TDP1 CPT 14.6µM, IL1B secr inh -63.8
